Results: PubChem BioAssay (NCATS)
Values joined by “and” are separate entries in the source; they are usually repeats but may differ in a detail not shown here. Equal values may be shown once. Inconclusive results are not listed. Active and inactive are the calls of the source. Unless noted, calls follow the shape of the full dose curve.

How the values were obtained:
[1] = Primary qHTS for Huh7 cytotoxicity: counterscreen for inhibitors of MERS-S pseudotyped particle cell entry (AID 1479147)
[2] = Primary qHTS for inhibitors of MERS-S pseudo-typed particle cell entry (AID 1479149); also: nearly all actives have a fitted effect of over 60% in size
[3] = Primary qHTS for Vero E6 cytotoxicity: counterscreen for inhibitors of SARS-S pseudo-typed particle cell entry (AID 1479150)
[4] = Primary qHTS for inhibitors of La Crosse Virus (LACV) - induced cell death in SH-SY5Y cells (AID 1508616; active = well fitted curve in the direction sought with a large enough effect; an effect the other way counts as inactive or inconclusive;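 also: top concentration of the series differs between compounds; higher means more rescue of cells from virus-induced death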)
How it was run: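 Cytopathicity rescue screen: compounds pinned onto SH-SY5Y cells, which are then infected with LACV (MOI 0.01) and held 6 days at 37C. Percent activity is scaled between infected DMSO control and uninfected DMSO control.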

[5] = target: Calcium and integrin-binding protein 1 (Homo sapiens) (UniProt Q99828); test: Primary qHTS for Identification of Calcium Integrin Binding Protein 1 (CIB1) Competitor (AID 1508620; active = well fitted curve in the direction sought with a large enough effect; an effect the other way counts as inactive or inconclusive;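 also: GST tagged CIB1 binding a fluorescein labelled alphaIIb integrin peptide tracer; top concentration of the series differs between compounds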)
Calcium and integrin-binding protein 1 (Homo sapiens), sequence (Q99828 whole entry, looked up): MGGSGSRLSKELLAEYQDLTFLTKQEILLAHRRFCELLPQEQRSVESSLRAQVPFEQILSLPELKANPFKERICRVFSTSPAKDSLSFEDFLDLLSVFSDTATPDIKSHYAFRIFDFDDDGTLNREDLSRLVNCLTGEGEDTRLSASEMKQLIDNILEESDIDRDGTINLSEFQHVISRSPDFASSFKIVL
How it was run: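 CIB1-GST (1 uM final) and compound incubated 15 min at room temperature before adding FITC-alphaIIb peptide tracer (100 nM final). Competition for binding read by fluorescence polarization (ex 480, em 540) after another 15 min at room temperature.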

[6] = A High-Content qHTS Against Drug Library for the Identification of Small Molecules that Inhibit DYT1 Early Onset Primary Dystonia-Associated Cell Pathology (AID 1645839)
How it was run: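 High-content imaging quantified EGFP-TorsinA mislocalization in HEK293-derived cells inducibly expressing DYT1 mutant torsinA, after 48 h exposure to compound given together with tetracycline induction. Cell count served as a toxicity channel alongside %pathology.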

[7] = target: Cytochrome P450 2D6 (Homo sapiens) (UniProt P10635); test: Cytochrome P450 family 2 subfamily D member 6 (CYP2D6) small molecule antagonists: luciferase biochemical (cell-free) qHTS assay (AID 1645840; active = well fitted curve in the direction sought with a large enough effect in the repeat runs; an effect the other way counts as inactive or inconclusive; also: nearly all actives have a fitted effect of over 55% in size; also: potency is read from the fitted curve at half-maximal effect)
Cytochrome P450 2D6 (Homo sapiens), sequence (P10635 whole entry, looked up): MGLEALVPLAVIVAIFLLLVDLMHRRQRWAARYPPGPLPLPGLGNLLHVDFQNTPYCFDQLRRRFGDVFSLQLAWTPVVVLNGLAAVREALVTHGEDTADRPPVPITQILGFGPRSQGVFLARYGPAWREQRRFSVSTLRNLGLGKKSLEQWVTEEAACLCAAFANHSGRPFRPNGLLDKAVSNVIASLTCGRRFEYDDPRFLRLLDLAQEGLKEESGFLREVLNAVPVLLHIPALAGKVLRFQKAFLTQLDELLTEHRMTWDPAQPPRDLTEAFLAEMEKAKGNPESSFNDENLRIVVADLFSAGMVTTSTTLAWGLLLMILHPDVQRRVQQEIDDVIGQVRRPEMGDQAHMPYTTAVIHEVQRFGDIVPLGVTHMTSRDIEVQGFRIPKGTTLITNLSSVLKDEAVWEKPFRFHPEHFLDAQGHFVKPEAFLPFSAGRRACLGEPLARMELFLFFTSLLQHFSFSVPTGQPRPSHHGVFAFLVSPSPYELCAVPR
How it was run: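 P450-Glo CYP2D6 system: proluciferin substrate converted by enzyme to luciferin, read by luminescence proportional to activity. Enzyme-substrate mix with compound 10 min at room temperature, then NADPH regeneration 1 h before detection reagent.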

[8] = Cytotoxicity counterscreen for inhibitors of SARS-CoV-2 cell entry (AID 1645845); also: nearly all actives have a fitted effect of over 50% in size
How it was run: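 ATP-content luminescence (ATPLite 1step, 15 min RT) read after 48 h compound exposure of Expi293F cells stably expressing human ACE2; normalized to cells-only wells and media-only wells.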

[9] = Primary qHTS to identify inhibitors of SARS-CoV-2 cell entry (AID 1645846); conditions: activity change, negative = inhibition: at 57.1 µM (top of the series) unless noted; also: nearly all actives have a fitted effect of over 45% in size
How it was run: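 Inhibition of spike-mediated entry was scored in human ACE2-transfected Expi293F cells. Particles were MLV-pseudotyped with Wuhan-Hu-1 S carrying a 19-aa C-terminal deletion; signal was luciferase after two days, scaled between spike PP and fusion-protein-free PP.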

[10] = target: Calcium and integrin-binding protein 1 (Homo sapiens) (UniProt Q99828); test: Validation qHTS for Identification of Calcium Integrin Binding protein 1 (CIB1) Competitor (AID 1508618; active = well fitted curve in the direction sought with a large enough effect; an effect the other way counts as inactive or inconclusive)
How it was run: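 Fluorescence polarization with 1 uM CIB1-GST and 100 nM FITC-alphaIIb peptide in HEPES pH 7.4, NaCl, 5 mM CaCl2, Tween20. Compounds at up to 114 uM final, preincubated with protein 15 min; read after 15 min more at RT.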

[11] = Primary qHTS for small molecule stabilizers of the endoplasmic reticulum resident proteome: Secreted ER Calcium Modulated Protein (SERCaMP) assay (AID 1508630; active = well fitted curve in the direction sought with a large enough effect; an effect the other way counts as inactive or inconclusive)
How it was run: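 The SH-SY5Y reporter protocol was run at 3 concentrations up to 38.3 uM (primary) or 11 concentrations (follow-up): 16 h compound, 100 nM thapsigargin for 4 h, then extracellular luciferase luminescence.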

[12] = target: Cytochrome P450 2C9 (Homo sapiens) (UniProt P11712); test: Cytochrome P450 family 2 subfamily C member 9 (CYP2C9) small molecule antagonists: luciferase biochemical (cell-free) qHTS assay (AID 1645842; active = well fitted curve in the direction sought with a large enough effect in the repeat runs; an effect the other way counts as inactive or inconclusive; also: nearly all actives have a fitted effect of over 55% in size; also: potency is read from the fitted curve at half-maximal effect)
Cytochrome P450 2C9 (Homo sapiens), sequence (P11712 whole entry, looked up): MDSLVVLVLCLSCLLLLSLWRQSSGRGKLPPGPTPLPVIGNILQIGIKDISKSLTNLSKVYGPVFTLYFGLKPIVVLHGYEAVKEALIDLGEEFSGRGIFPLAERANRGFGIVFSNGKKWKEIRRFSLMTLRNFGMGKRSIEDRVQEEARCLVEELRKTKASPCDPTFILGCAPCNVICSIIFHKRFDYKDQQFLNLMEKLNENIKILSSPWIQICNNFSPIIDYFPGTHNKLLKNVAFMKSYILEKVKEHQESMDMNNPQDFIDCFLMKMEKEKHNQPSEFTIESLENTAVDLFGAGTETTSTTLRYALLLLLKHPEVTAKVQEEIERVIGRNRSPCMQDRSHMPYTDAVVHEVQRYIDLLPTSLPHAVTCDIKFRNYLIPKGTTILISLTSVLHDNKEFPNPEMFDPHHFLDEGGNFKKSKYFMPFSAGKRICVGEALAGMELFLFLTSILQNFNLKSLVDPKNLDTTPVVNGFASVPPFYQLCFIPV
How it was run: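 P450-Glo CYP2C9 system: proluciferin substrate with enzyme in mix containing 0.4% BSA, 10 min at room temperature, then NADPH regeneration solution added and incubated 1 h at 37C. Detection reagent stopped reaction; luminescence read after 20 min as RLU.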

[13] = Confirmatory qHTS for VERO E6 Cytotoxicity Assay: Counterscreen for SARS-CoV-2 CPE Assay (AID 1508605); also: nearly all actives have a fitted effect of over 60% in size; also: potency is read from the fitted curve at half-maximal effect
[14] = Confirmatory qHTS for activators (rescue) of SARS-CoV-2 Cytopathic Effect (CPE) (AID 1508606); also: potency is read from the fitted curve at half-maximal effect; nearly all actives have a fitted effect of over 70% in size

CN(C)[C@@H]1C(=O)C(C(N)=O)=C(O)[C@@]2(O)C(=O)C3=C(O)c4c(O)cccc4[C@@](C)(O)[C@H]3C[C@@H]12
inactive: Potency [1] | Potency [2] | Potency [3] | Potency [4] | Potency [5] | Potency [6] | Potency [8] | Potency [9]
active: Potency [7] 15.5 µM

CN(C)CCOC(c1ccc(Cl)cc1)c1ccccn1 (stereo not given)
inactive: Potency [1] | Potency [2]

NCC1(CC(=O)O)CCCCC1
1.13%: activity change, negative = inhibition [9]
inactive: Potency [1] | Potency [2] | Potency [3] | Potency [4] | Potency [10] | Potency [5] | outcome [11] | Potency [6] | Potency [7] | Potency [12] | Potency [8]

N[C@@H]1C[C@H]1c1ccccc1
active: Potency [12] 21.9 µM
inactive: Potency [1] | Potency [2] | Potency [3] | Potency [4] | Potency [5] | outcome [11] | Potency [6] | Potency [8] | Potency [9]
-29.3%: activity change, negative = inhibition [9]

Cc1c(O)cccc1C(=O)N[C@@H](CSc1ccccc1)[C@H](O)CN1C[C@H]2CCCC[C@H]2C[C@H]1C(=O)NC(C)(C)C
inactive: Potency [1] | Potency [2] | Potency [3]
active: Potency [13] 12.6 µM | Potency [14] 3.16 µM

CN1CCN(C(=O)O[C@H]2c3nccnc3C(=O)N2c2ccc(Cl)cn2)CC1
inactive: Potency [1] | Potency [2] | Potency [3] | Potency [4] | Potency [5] | outcome [11] | Potency [6] | Potency [12] | Potency [8] | Potency [9]

Cc1cccc(C)c1NC1=NCCCS1
-11.5%: activity change, negative = inhibition [9]
inactive: Potency [1] | Potency [2] | Potency [3] | Potency [4] | Potency [10] | Potency [5] | outcome [11] | Potency [6] | Potency [12] | Potency [8]
active: Potency [7] 15.5 µM

CC(C)=CC1C(C(=O)OCc2cccc(Oc3ccccc3)c2)C1(C)C (stereo not given)
inactive: Potency [1] | Potency [2] | Potency [3] | Potency [4] | Potency [5] | outcome [11] | Potency [6] | Potency [8] | Potency [9]
active: Potency [12] 3.89 µM

Nc1ccncc1
-28.2% [at 114 µM]: activity change, negative = inhibition [9]
inactive: Potency [1] | Potency [2] | Potency [3] | Potency [4] | Potency [10] | Potency [5] | Potency [6] | Potency [8]

CC(=O)Nc1cc([As](=O)(O)O)ccc1O
inactive: Potency [1] | Potency [2] | Potency [3] | Potency [4] | Potency [5] | Potency [6] | Potency [7] | Potency [12]
-7.63%: activity change, negative = inhibition [9]

CC(C)c1nc(CN(C)C(=O)N[C@H](C(=O)N[C@@H](Cc2ccccc2)C[C@H](O)[C@H](Cc2ccccc2)NC(=O)OCc2cncs2)C(C)C)cs1
inactive: Potency [1] | Potency [2] | Potency [3]

Clc1ccc2c(c1)C(N1CCNCC1)=Nc1ccccc1O2
-2.85%: activity change, negative = inhibition [9]
inactive: Potency [1] | Potency [2] | Potency [3] | Potency [13] | Potency [8]

Oc1ccc(Cl)cc1Cc1ccccc1
-21.8%: activity change, negative = inhibition [9]
active: Potency [7] 29.4 µM | Potency [12] 9.31 µM and 12.3 µM
inactive: Potency [1] | Potency [2] | Potency [3] | Potency [4] | Potency [5] | outcome [11] | Potency [8]

Cc1ncc(CNC(=O)N(CCCl)N=O)c(N)n1
inactive: Potency [1] | Potency [2] | Potency [3] | Potency [4] | Potency [10] | Potency [5] | outcome [11] | Potency [6] | Potency [8] | Potency [9]

Cn1cc(C2=C(c3cn(C4CCN(Cc5ccccn5)CC4)c4ccccc34)C(=O)NC2=O)c2ccccc21
active: Potency [12] 3.09 µM
inactive: Potency [1] | Potency [2] | Potency [3] | Potency [5] | Potency [7] | Potency [8]

O=C1CC[C@@]2(O)[C@H]3Cc4ccc(O)c5c4[C@@]2(CCN3CC2CC2)[C@H]1O5
-8.92%: activity change, negative = inhibition [9]
inactive: Potency [1] | Potency [2] | Potency [3] | Potency [4] | Potency [5] | Potency [6] | Potency [12] | Potency [8]

CC(C)NCC(O)c1ccc(O)c(O)c1 (stereo not given)
inactive: Potency [1] | Potency [2] | Potency [3] | Potency [8]

CCCC1CCCCN1 (stereo not given)
inactive: Potency [1] | Potency [2] | Potency [3] | Potency [4] | Potency [5] | Potency [6] | Potency [12] | Potency [8] | Potency [9]

CC1=C(C(=O)O)N2C(=O)[C@@H](NC(=O)[C@H](N)c3ccc(O)cc3)[C@H]2SC1
inactive: Potency [1] | Potency [2] | Potency [3] | Potency [8]

COc1ccccc1OCC(O)CN1CCN(CC(=O)Nc2c(C)cccc2C)CC1 (stereo not given)
inactive: Potency [1] | Potency [2] | Potency [3] | Potency [8]

COC(=O)Nc1nc2ccc(C(=O)c3ccccc3)cc2[nH]1
inactive: Potency [1] | Potency [2] | Potency [3] | Potency [8]

CC(N)C12CC3CC(CC(C3)C1)C2 (stereo not given)
inactive: Potency [1] | Potency [2] | Potency [3] | Potency [8]

CCN(CC)C(=O)N[C@@H]1C=C2c3cccc4[nH]cc(c34)C[C@@H]2N(C)C1
3.33%: activity change, negative = inhibition [9]
inactive: Potency [1] | Potency [2] | Potency [3] | outcome [11] | Potency [6] | Potency [8]
